An excerpt weighted towards active compounds, which were near 5% of everything screened.
USP10 inh – human USP10 deubiquitinase inhibition; AID 1645856; inhibition, % at 20 µM; purified USP10, Ub-rhodamine fluorescence, 60 min; actives 1.1% (n = 47,000); Q14694
USP7 inh – blocks human USP7 ubiquitin-rhodamine cleavage. Q93009. purified USP7, Ub-rhodamine cleavage fluorescence. inhibition, % at 20 µM. actives 0.3% (n = 47,000)
UCHL1 inh – human UCHL1 deubiquitinase inhibition | inhibition, % at 20 µM | actives 0.2% (n = 47,000) | purified UCHL1, Ub-rhodamine cleavage fluorescence
USP8 block – blocks human USP8 ubiquitin-rhodamine cleavage | purified USP8, Ub-rhodamine cleavage fluorescence, 30 min | inhibition, % at 20 µM | actives 4.2% (n = 47,000) | AID 1645853
An asterisk follows results filed as active. No stated cut-off is given here; in the data, active means inhibition above about 30%; inactive means the rest.

Results for O=C(Nc1ccc(F)cc1F)c1cc(-c2ccccn2)n[nH]1 ?
USP10 inh: 13; USP7 inh: 12; UCHL1 inh: 5; USP8 block: 52*

How did O=C(O)CN1C[C@@H]2C[C@]2(c2ccccc2)C(=O)c2ncccc21 do in these assays?
USP10 inh: -8; USP7 inh: -13; UCHL1 inh: -14; USP8 block: 12

Results for COCCN1C(=O)c2[nH]nc(-c3ccccc3O)c2C1c1cccc(OCc2ccccc2)c1 (centres undefined) ?
USP10 inh: 22; USP7 inh: -2; UCHL1 inh: 12; USP8 block: 65*

How did O=C(c1ccc2occc2c1)N1CCC(S(=O)(=O)c2ccc(-c3ccco3)cc2)CC1 do in these assays?
USP10 inh: 33*; USP7 inh: 52*; UCHL1 inh: 52*; USP8 block: 78*

What do the screens show for `COCCn1c(=O)[nH]c(=O)c2c3c(cnc21)C(=O)CC(c1ccc(F)cc1)C3` (centres undefined)?
USP10 inh: 9; USP7 inh: -7; UCHL1 inh: -1; USP8 block: 68*

What do the screens show for `COc1ccc(NC(=O)C2C3C=CC4(O3)C2C(=O)N(Cc2ccccc2)C4C(=O)NC2CCCCC2)cc1` (centres undefined)?
USP10 inh: 0; USP7 inh: -60; UCHL1 inh: 1; USP8 block: 12

Results for COc1ccc(-c2cc3nc([C@H](C)NC(=O)Cc4cccc(F)c4)nn3cn2)cc1 ?
USP10 inh: 29; USP7 inh: 52*; UCHL1 inh: 38*; USP8 block: 9

How did O=C(Cn1c(=O)[nH]c2c(-c3ccccc3)c[nH]c2c1=O)NCc1ccc(Cl)cc1 do in these assays?
USP10 inh: 2; USP7 inh: 9; UCHL1 inh: 0; USP8 block: 32*

How did COc1ccc(C2CC(=O)Nc3ccc4ccccc4c32)c(OC)c1OC (centres undefined) do in these assays?
USP10 inh: 3; USP7 inh: 0; UCHL1 inh: 2; USP8 block: 7

Results for COc1ccc(C(=O)Nc2cc(OC)c(NC(=O)CN3CCOCC3)cc2OC)cc1 ?
USP10 inh: -5; USP7 inh: -6; UCHL1 inh: 1; USP8 block: 58*

What do the screens show for `COc1cccc(-c2cc(C(=O)Nc3cc(C)n(Cc4ccc(Cl)cc4)n3)no2)c1`?
USP10 inh: 22; USP7 inh: 16; UCHL1 inh: 3; USP8 block: 38*

How did c1cc(C2CCCCN2Cc2ccnc(N3CCCC3)n2)[nH]n1 (centres undefined) do in these assays?
USP10 inh: -2; USP7 inh: -3; UCHL1 inh: -1; USP8 block: -9

How did Cc1ccc(C)c(S(=O)(=O)N2CCN(c3ccc4nnc(-c5ccco5)n4n3)CC2)c1 do in these assays?
USP10 inh: 39*; USP7 inh: 37*; UCHL1 inh: 45*; USP8 block: 76*

Results for O=C(CSc1nnc2c3ccccc3nc(-c3ccco3)n12)N1CCCc2ccccc21 ?
USP10 inh: 48*; USP7 inh: 1; UCHL1 inh: -2; USP8 block: 34*

Results for Cc1ccccc1N1CCN(C(=O)c2csc(C(=O)NC3CC3)n2)CC1 ?
USP10 inh: 0; USP7 inh: 1; UCHL1 inh: 1; USP8 block: 0

How did O=C(COc1ccc(C2CCCCC2)cc1)Nc1ccc(-c2nn3cnnc3s2)cc1 do in these assays?
USP10 inh: 35*; USP7 inh: 8; UCHL1 inh: 1; USP8 block: 33*

Results for O=C1CC(C(=O)Nc2ccccc2Cl)n2nc(-c3ccccc3)cc2N1 (centres undefined) ?
USP10 inh: 4; USP7 inh: 8; UCHL1 inh: 0; USP8 block: 31*

Results for Cc1ccnc2nc(NC(=O)c3cccc(Cl)c3)nn12 ?
USP10 inh: 1; USP7 inh: 3; UCHL1 inh: 0; USP8 block: -49

What do the screens show for `Cn1cccc1C(=O)N1CCC2(CC1)CN(c1ncccn1)c1ccccc12`?
USP10 inh: -5; USP7 inh: -2; UCHL1 inh: 1; USP8 block: -67

Results for Cc1ccc(-c2noc(-c3cn(Cc4ccc(N)cc4)cn3)n2)cc1 ?
USP10 inh: 10; USP7 inh: 1; UCHL1 inh: -1; USP8 block: -2

What do the screens show for `Cc1ccc(C)c(C(=O)COC(=O)c2cccnc2Nc2cccc(C(F)(F)F)c2)c1`?
USP10 inh: 5; USP7 inh: 8; UCHL1 inh: 2; USP8 block: 18

Results for Cc1ccc(-n2ncc3c(=O)[nH]c(SCC(=O)NCc4ccco4)nc32)cc1C ?
USP10 inh: 13; USP7 inh: 2; UCHL1 inh: -1; USP8 block: 39*

Results for CC1=C(Cn2c3cccc(=O)c-3nc3ccccc32)CCC(C)(C)C1 ?
USP10 inh: 58*; USP7 inh: 35*; UCHL1 inh: 62*; USP8 block: 59*

Results for Cc1ccc(C(=O)NCc2ccc(N3CCOCC3)nc2)cc1F ?
USP10 inh: 2; USP7 inh: 0; UCHL1 inh: -3; USP8 block: -188

How did O=C(c1nnn(-c2ccc(F)cc2)n1)N1CCN(c2ccccc2O)CC1 do in these assays?
USP10 inh: 3; USP7 inh: 5; UCHL1 inh: 5; USP8 block: 16

Results for COc1ccc(-c2nc(SCC(=O)Nc3ccc(Cl)cc3F)n[nH]2)cc1 ?
USP10 inh: 6; USP7 inh: -6; UCHL1 inh: -1; USP8 block: -32

How did CNc1nc(C2CCN(C(=O)C3(c4cccc(C)c4)CCOCC3)C2)nc2c1CCN(C)C2 (centres undefined) do in these assays?
USP10 inh: -10; USP7 inh: 2; UCHL1 inh: 0; USP8 block: 37*

What do the screens show for `O=C(Nc1ccc2c(c1)OCO2)c1cncc(NS(=O)(=O)c2ccccc2)c1`?
USP10 inh: 0; USP7 inh: -33; UCHL1 inh: 21; USP8 block: 70*

What do the screens show for `c1ccc(CCNc2nc(-c3ccccc3)no2)cc1`?
USP10 inh: 7; USP7 inh: -66; UCHL1 inh: 5; USP8 block: 21

How did Fc1ccc(-c2noc(Cc3nnc(-c4ccc(F)cc4)o3)n2)cc1 do in these assays?
USP10 inh: -4; USP7 inh: -9; UCHL1 inh: 0; USP8 block: -5

What do the screens show for `O=C(NCCCN1CCCC1=O)c1cc2cn(C3CC3)cc2s1`?
USP10 inh: -10; USP7 inh: -16; UCHL1 inh: -8; USP8 block: 66*

How did Fc1ccc(Cn2cc(-c3noc(-c4ccco4)n3)nn2)cc1 do in these assays?
USP10 inh: -3; USP7 inh: -9; UCHL1 inh: 0; USP8 block: -5

What do the screens show for `NC(=O)C1CCN(C(=O)c2nnn(-c3ccccc3)n2)CC1`?
USP10 inh: 0; USP7 inh: 5; UCHL1 inh: 3; USP8 block: 16

What do the screens show for `COc1cc(NC(=O)Cn2c(=O)n(-c3ccc(CC(=O)NC4CCCC4)cc3)c(=O)c3ccccc32)cc(OC)c1`?
USP10 inh: 24; USP7 inh: 17; UCHL1 inh: -1; USP8 block: 63*
